{"source": "PubChem BioAssay AID504796", "about": "(The Scripps Research Institute Molecular Screening Center, 2011)", "note": "The other results are listed elsewhere or left out. Calls of active or inactive are those of the source. Cut-off read from the data, not from the text of the source: active = activation above about 20%; inactive = the rest."}
{"assay": "fluorescence polarization artefacts, biochemical, artefact control for PKA-R2B activator project (AID 504796);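 note: Cy5 labelled IP20 peptide probe with compound but no PKA protein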", "details": "FP artifact counterscreen, at 11.4 µM, active compounds read high"}
{"smiles": "O=C(CNC(=O)c1ccccc1)NCC(=O)OCC(=O)c1ccccc1", "activation": "9.84% (inactive)"}
{"smiles": "O=C(CN(C(=O)CCC(=O)Nc1nccs1)c1ccc(F)cc1)NCc1ccc2c(c1)OCO2", "activation": "-1.45% (inactive)"}
{"smiles": "CC(C)(C)c1ccc(C(=O)N2CCC(C(=O)N3CCCCC3)CC2)cc1", "activation": "4.67% (inactive)"}
{"smiles": "O=C(CCCN1C(=O)c2cccc3cccc(c23)C1=O)N1CCN(Cc2ccc3c(c2)OCO3)CC1", "activation": "1.66% (inactive)"}
{"smiles": "COc1ccc(CC(NC(C)=O)C(=O)NC2CCN(C(=O)c3ccc(Cl)cc3)CC2)cc1", "note": "(stereo not drawn)", "activation": "3.95% (inactive)"}
{"smiles": "O=S(=O)(NCCNS(=O)(=O)c1ccccc1)c1ccccc1", "activation": "4.68% (inactive)"}
{"smiles": "N#Cc1ccccc1CN1C(=O)S/C(=C/c2cccn2-c2cccc(C(=O)O)c2)C1=O", "activation": "19.3% (active)"}
{"smiles": "COc1ccc(C/C(C)=N/NC(=O)c2ccncc2)cc1", "activation": "1.96% (inactive)"}
{"smiles": "CC(C)(C)c1nnc(N/N=C/c2ccc(O)cc2)n(N)c1=O", "activation": "1.05% (inactive)"}
{"smiles": "COc1cccc(Nc2nnc(SCC(=O)N3CC(C)OC(C)C3)s2)c1", "note": "(stereo not drawn)", "activation": "1.43% (inactive)"}
{"smiles": "CCCC(=O)Nc1ncnc2c1ncn2[C@@H]1O[C@@H]2OP(=O)(O)OC[C@H]2[C@H]1OC(=O)CCC", "activation": "0.15% (inactive)"}
{"smiles": "COc1ccc([N+](=O)[O-])cc1C1NN=C(c2cccc3ccccc23)S1", "note": "(stereo not drawn)", "activation": "4.38% (inactive)"}
{"smiles": "O=C(O)C1=C(C(=O)O)C2CCC1C2", "activation": "5.92% (inactive)"}
